Bioassay records from PubChem BioAssay.
The entries come from a sample that favours hits as a whole.
IDE exosite inh: exo-site inhibitors of human IDE, primary screen, biochemical, fluorescence anisotropy, probe displacement. 17,000 compounds, 6.3% hits. Insulin-degrading enzyme (Homo sapiens), P14735. z-score at 20 µM. purified IDE, FL-6b probe fluorescence polarization; hits give low values;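 active = z-score of -3 or lower, meaning strong loss of probe binding signal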;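 note: His-tagged human IDE residues 42-1019 made in E. coli with 30 nM FL-6b probe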
An asterisk follows results filed as active; ! = not active in a repeat.

SMILES | IDE exosite inh
Cn1cnc(S(=O)(=O)N2CCCCN3[C@H](CO)[C@H](c4ccc(-c5ccccc5F)cc4)[C@@H]3C2)c1 | -1.2
CCNC(=O)[C@H]1[C@H](CO)[C@H]2Cn3c(ccc(-c4cncnc4)c3=O)[C@H]2N1C(=O)NC1CCCC1 | 0.73
O=C(C[C@@H]1CC[C@@H]2[C@H](COC[C@@H](O)CN2C(=O)c2ccc(F)cc2)O1)N1CCCCC1 | 0.18
COc1ccc(-c2ccc([C@@H]3[C@H](C#N)N(C(=O)NC(C)C)[C@H]3CO)cc2)cc1 | 0.084
C/C=C/c1ccc([C@H]2[C@@H](CO)N(C(=O)C3CCCC3)[C@H]2CNCCC)cc1 | 6
CC(C)NC(=O)N1[C@H](CO)[C@H]2c3ccccc3NC[C@H]21 | 1.9
Cc1cccc(S(=O)(=O)N2CCCCN3[C@H](CO)[C@H](c4ccc(-c5ccncc5)cc4)[C@H]3C2)c1 | 1.5
COc1ccccc1-c1ccc([C@@H]2[C@@H](CO)N3CCCCN(C(=O)c4cccnc4)C[C@H]23)cc1 | 0.079
CN(C)C(=O)c1ccc(-c2ccc([C@H]3[C@H](CO)N4CCCCN(C(=O)C5CC5)C[C@@H]34)cc2)cc1 | -5*
O=C(Cc1ccccc1)N1CC(=O)N2[C@H](C1)[C@@H](c1ccc(C#Cc3ccccc3)cc1)[C@@H]2CO | -2.8
CN1C(=O)c2cc(NC(=O)c3cscn3)ccc2OC[C@H]2O[C@H](CC(=O)NCc3ccc(Cl)c(Cl)c3)CC[C@H]21 | -0.32
CN1CCCCN2[C@H](CO)[C@@H](c3ccc(Br)cc3)[C@@H]2C1 | -1.3
CNC[C@@H]1OCc2ccccc2-c2ccccc2C(=O)N([C@H](C)CO)C[C@@H]1C | 0.26
CN(C)C(=O)c1cccc(-c2ccc([C@@H]3[C@H](C#N)N(C(=O)C4CCC4)[C@H]3CO)cc2)c1 | 4.2
O=C(C[C@H]1C[C@@H]2c3cc(NC(=O)C4CCC4)ccc3O[C@@H]2[C@@H](CO)O1)NC1CCCC1 | -1.3
CC(=O)NC[C@H]1[C@@H](c2ccc(C#CC(C)(C)O)cc2)[C@@H](CO)N1C(=O)CC1CC1 | 1.3
COc1ccc(NC(=O)N(C)C[C@H]2OCc3cnnn3CCCC(=O)N([C@H](C)CO)C[C@H]2C)c(OC)c1 | -0.53
OC[C@H]1[C@H](c2ccc(-c3cccnc3)cc2)[C@H]2CN(CC3CC3)CCCCN21 | -1.4
CCS(=O)(=O)N1CC(=O)N2[C@H](C1)[C@H](c1ccc(-c3ccccc3F)cc1)[C@@H]2CO | 0.48
COc1ccccc1C#Cc1ccc([C@@H]2[C@H](CO)N3CCCCN(S(C)(=O)=O)C[C@@H]23)cc1 | -18*
COc1ccc2c3c(n(C)c2c1)[C@H](CO)N(Cc1cccc(F)c1)CC31CCN(C(=O)Cc2ccccc2)CC1 | -3.7*
O=C(O)C[C@H]1CC[C@@H]2[C@H](COC[C@@H](O)CN2S(=O)(=O)c2ccc(Oc3ccccc3)cc2)O1 | 1.6
COc1ccc(NC(=O)N2CCCCN3[C@H](C2)[C@H](c2ccc(-c4ccccc4C)cc2)[C@@H]3CO)cc1 | 4.2
CC(C)NC(=O)N1CCCCN2[C@@H](CO)[C@@H](c3ccc(C#Cc4ccccc4F)cc3)[C@@H]2C1 | -3.1*
O=C1N[C@H](c2ccccc2)COCc2cn(nn2)CC[C@@H]1Cc1cccc(Cl)c1 | 1.4
SMILES | IDE exosite inh
CN(C)C(=O)c1ccc(-c2ccc(C3[C@@H]4CN(C(=O)Cc5ccncc5)C[C@H]3N4)cc2)cc1 (stereo not given in full) | 3.6
COc1ccccc1CN1C[C@@H]2N[C@H](C1)C2c1ccc(-c2cccc(C#N)c2)cc1 (stereo not given in full) | -4*!
O=S(=O)(NC[C@H]1[C@H](c2ccccc2)[C@@H](CO)N1CC1CC1)c1ccccc1 | -1.4
O=C(C[C@H]1CC[C@@H](NS(=O)(=O)c2ccc(F)cc2)[C@@H](CO)O1)N1CCN(c2ccccc2)CC1 | 0.21
O=C(Nc1cc(F)ccc1F)N1CC(=O)N2[C@H](C1)[C@@H](c1ccc(-c3ccc(F)cc3)cc1)[C@@H]2CO | -0.5
C/C=C/c1ccc([C@@H]2[C@@H](CO)N3C(=O)CN(S(=O)(=O)c4cccc(F)c4)C[C@H]23)cc1 | 0.027
COc1ccccc1-c1ccc([C@H]2[C@H]3CN(C(=O)NC4CCCC4)CCCCN3[C@H]2CO)cc1 | -14*
COc1ccc(-c2ccccc2[C@H]2[C@@H](C#N)N(C(=O)NC3CCCCC3)[C@H]2CO)cc1 | 1.3
N#C[C@@H]1[C@@H](c2ccc(C#Cc3cccnc3)cc2)[C@@H](CO)N1C(=O)C1CC1 | 1.6
CCC(=O)N1CC(=O)N2[C@H](CO)[C@@H](c3ccc(C#CCc4ccccc4)cc3)[C@@H]2C1 | -0.78
CCCNC(=O)N1CC(=O)N2[C@H](CO)[C@H](c3ccc(-c4ccc(F)cc4)cc3)[C@H]2C1 | 0.88
